Here are results for 40 compounds from PubChem BioAssay (NCI).

Structures are written as SMILES. The panel holds about 83,000 compounds, 20% with a hit somewhere; the sample as a whole holds those more often.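 Activity criterion: percent growth below 10, measured after cells in 96-well plates were exposed to a single compound concentration for 48 hours.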 Active and inactive are the calls of the source.

In the experiment the test system is MDA-MB-468 breast. Put plainly: NCI-60 one-dose screen, 48 h (100 = growth as untreated, 0 = no growth, -100 = all killed). To be noted: 10 µM unless noted.
On to `COc1ccc2sc3c(NCCCN(C)C)nc4ccccc4c3c(=O)c2c1`, for which the growth is 36.2% (inactive). `O=C1Nc2ccccc2C12C=C(c1ccccc1)Nc1c2c(-c2ccccc2)nn1-c1ccccc1` (stereo not given): the growth is 105% (inactive). Consider `CCOc1cc2ncc(C#N)c(Nc3ccc(F)c(Cl)c3)c2cc1NC(=O)CC1CCSS1` (stereo not given), for which the growth is -74.2% (active). For the compound `CC1(C(N)=O)CCC(C(=O)O)C1(C)C` (stereo not given), the growth was 99.2% (inactive). Consider `Cc1ccc(C(=O)NN2C(=O)/C(=C/C=C/c3ccco3)SC2=S)cc1`, for which the growth was 71% (inactive). Under `Cn1ccnc1C(=O)/C=C/c1ccc(C(=O)Nc2ccc(Cl)cc2)cc1` stands 12.1% (inactive).

Turning to `Cc1ccc2c(c1)C(=O)/C(=C/c1cccc(F)c1)S2`, the growth was 84.7% (inactive). `CCOc1ccc(Cc2nccc3cc(OCC)c(OCC)cc23)cc1OCC`: the growth was 61.4% (inactive). Take `CCOC(=O)N1CCN(S(=O)(=O)c2oc(-c3ccc(Cl)cc3)nc2C#N)CC1`: the growth was 86.5% (inactive). Under `N=C1c2nc3n(c2C(=O)c2nc4n(c21)CCCCC4)CCCCC3` stands 99.8% (inactive); under `Sc1cccc2cccnc12`, 30% (inactive); under `Cc1cccc(/C=C2\N=C(c3ccccc3)N(c3ccc(S(N)(=O)=O)cc3)C2=O)c1`, 99.2% (inactive).

For `CCCCCc1nc2c(c3c1CCCC3)CCCC2`, the growth was 75.5% (inactive).

On to `CC[C@@]1(O)C(=O)OCc2c1cc1n(c2=O)Cc2cc3c(CN(C)C)c(O)ccc3nc2-1`, for which the growth was -58.2% (active).

As for `Nc1nc2ccc([C@@H]3Nc4ccc5[nH]ncc5c4[C@H]4[C@H]5CCC(C5)[C@H]43)cc2s1`, the growth is -14.4% (active). In the case of `O=C(/C=C/c1cccc(Cl)c1Cl)Nc1ncc(Cc2ccccc2Cl)s1`, the growth was 10.4% (inactive). In the case of `COc1ccc(-c2nc3c(ncc4ccc(=O)[nH]c43)s2)cc1`, the growth was 62.9% (inactive). Under `O=C(NC1CCOCC1)c1ccc2c(c1)CN(c1ncc(Cc3cccc(-n4cccn4)c3)s1)CC2` stands 41.4% (inactive); under `C/C(=C\CCc1ccsc1)CC/C=C(\C)CCCN1CCN(CCO)CC1`, 7.83% (active). Under `COC(=O)C1C2CC3c4[nH]c5cc(OC)ccc5c4CCN3CC2CC(OC2CCCCO2)C1OC` (stereo not given) stands 95.5% (inactive). Under `CC(=O)/C(=C\c1c(-c2ccccc2)[nH]c2ccccc12)S(=O)(=O)c1ccccc1` stands 6.12% (active). On to `CCSc1nc(-c2ccc(F)cc2)c(C#N)c(=O)[nH]1`, for which the growth was 91.4% (inactive). `CCn1cnc(C[C@H](NC(=O)[C@@H](NC(=O)Nc2cc(C(F)(F)F)cc(C(F)(F)F)c2)C(C)C)C(=O)OC)c1`: the growth was -81.1% [100 µM] (active). Under `O=C(CNC(=O)c1cccc2ccccc12)Nc1ccccc1Oc1cccc(O)c1` stands -3.16% [5 µM] (active). Under `CC12CCC(O)CC1=CCC1C2CCC2(C)C3=NN=CC3CC12` (stereo not given) stands 92.1% (inactive); under `C[C@@H]1C(=O)N(C[C@H](Cc2ccccc2)NC(=O)OCc2ccccc2)[C@]1(Cc1ccccc1)C(=O)OC(C)(C)C`, 46.7% (inactive).

In the case of `COC1=CC(=O)C(OC)=C(O)C1=O`, the growth is 91.8% (inactive).

`Cc1ccc(S(=O)(=O)N/N=C/c2cn(-c3ccc(F)cc3)nc2-c2ccc(S(C)(=O)=O)cc2)cc1`: the growth was 97% (inactive).

For the compound `C=C(C)[C@@H]1CC[C@]2(C(=O)N3CCN(C)CC3)CC[C@]3(C)[C@H](CC[C@@H]4[C@@]5(C)CC[C@H](OCCC#N)C(C)(C)[C@@H]5CC[C@]43C)[C@@H]12`, the growth was 69.4% (inactive). Under `COc1ccc(/C(=C2\O[C@@H]([C@H]3COC(C)(C)O3)[C@H]3OC(C)(C)O[C@@H]23)c2cc(OC)c(OC)c(OC)c2)cc1O` stands 96.4% (inactive).

As to `NC(N)=NC(N)=Nc1ccccc1-c1ccccc1`, the growth is 109% (inactive).

On to `COc1cccc(CCC(=O)c2cc3c(N)c(C(=O)Nc4cccc(Cl)c4C)sc3nc2C)c1`, for which the growth is 15.1% (inactive). Under `CCCCCCCCCCCCCCCCCCOc1ccccc1CC(=O)NCC[N+]1(C)CCCCC1` stands 7.37% (active); under `COCCn1cc(-c2nc(-c3cccnc3)cs2)c2cc(F)ccc21`, 100% (inactive); under `CC[C@]1(O)C[C@@H]2CN(Cc3c([nH]c4ccccc34)[C@@](C(=O)OC)(c3cc4c(cc3OC)N(C)[C@H]3[C@@](O)(C(=O)OC)[C@H](OC(C)=O)[C@]5(CC)[C@@H]6C[C@@H]6CN6CC[C@]43[C@@H]65)C2)C1`, 8.25% (active).

In the case of `COc1cc2c(cc1OC(C)=O)C(=O)CCCC2`, the growth was 76.8% (inactive). In the case of `O=C(CSc1nccc(Nc2cccc3ccccc23)n1)c1ccc(Cl)cc1`, the growth is 98.5% (inactive). Under `Cc1ccc(-c2nc(SCC(=O)c3ccccc3)nc(Nc3ccc(S(N)(=O)=O)cc3)c2C#N)cc1` stands 113% (inactive); under `COc1cc(N2C(=O)[C@H](c3ccccc3)C2c2ccc(SC)cc2)cc(OC)c1OC` (stereo not given in full), -9.99% (active). Under `O=C(CCn1cc[n+](CC(=O)c2ccc(-c3ccccc3)cc2)c1)Nc1cccc2cccnc12` stands -16.8% (active).
